These results are taken from PubChem BioAssay (NCI).

Compounds without any hit were thinned out: in the full panel of roughly 83,000, 20% have a hit.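 Compound tested at a single concentration for 48 hours in 96-well plates; a percent growth value below 10 was scored as active.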 Unmarked numbers belong to inactive results. Calls of active or inactive are those of the source.

For the test, the system named is MDA-MB-468 breast. The experiment in a line: NCI-60 one-dose screen, 48 h (100 = growth as untreated, 0 = no growth, -100 = all killed). Particulars: 10 µM unless noted.
`O=C(/C=C/c1cccc(Cl)c1)c1ccc(O)c(CN2CCN(c3cc4c(cc3F)c(=O)c(C(=O)O)cn4C3CC3)CC2)c1`: the growth was 28.8%.

In the case of `CCOS(=O)(=O)c1ccc([N+](=O)[O-])cc1`, the growth was 119%.

As for `COc1cccc(CC(C)=C(c2ccc(OCCN3CCCCC3)cc2)c2ccc(OCCN3CCCCC3)cc2)c1`, the growth was -82.8% (active).

For `C=C1C(=O)O[C@H]2[C@H]1CC/C(COC(=O)/C=C\C(=O)NCc1ccc(Cn3c(=O)sn(CCCC)c3=O)cc1)=C\CC[C@@]1(C)O[C@@H]21`, the growth was -70.9% (active).

Take `Cc1ccsc1C(=O)CC(=O)C(F)(F)C(F)(F)C(F)(F)F`: the growth was 112%.

For the compound `COc1ccc(C(=O)c2cc(C)c(OC)c(C)c2)c(OC)c1NC(C)=O`, the growth was 12.4%.

Regarding `CCN(CC)C(=O)c1cccnc1`, the growth is 109%.

Take `CN(C)CCCOc1ccccc1NC1=C(Cl)C(=O)C(Nc2ccccc2OCCCN(C)C)=C(Cl)C1=O`: the growth was -60.6% (active).

Consider `CCn1cc(C(=O)N/N=C/c2cccc(F)c2)c(=O)c2cc(F)c(N3CCNC(C)C3)c(F)c21` (stereo not given), for which the growth is 71.6%.

For the compound `C=C1CCC2C3(C)COC(c4ccccc4)OC3CCC2(C)C1/C=C/C1=CCOC1=O` (stereo not given), the growth is 29.5%.

For `COc1ccc2c(c1)C1(C(=O)N2)C(C#N)=C(c2ccccc2)Nc2c1c(-c1ccccc1)nn2-c1ccccc1` (stereo not given), the growth was 76.5%.

On to `CCN(CC)CC#CCOC(=O)[C@]1(C)CCC[C@]2(C)[C@H]3C[C@H]4C(C(C)C)=C[C@]3(CC[C@H]21)[C@@H]1C(=O)CCC(=O)[C@@H]14`, for which the growth is 11%.

For `CCCCCCCCCCCC(=O)[O][Sn]([CH2]CCC)([CH2]CCC)[CH2]CCC`, the growth is -79.4% (active).

For `Fc1cc2c(cc1Cl)N(c1ncnc3ccc(-c4cnc5[nH]ncc5c4)cc13)CC2`, the growth is 49.5%.

As to `COc1ccc(/C=C(\C#N)n2nc3cccc(F)c3n2)cc1`, the growth was 100%.

For `Cc1ccc2cccc(Oc3ccc(Nc4ncnc5onc(-c6ccccc6)c45)cc3)c2n1`, the growth was 86.8%.

Consider `Clc1ccc(Nc2ncnc3c2sc2ncccc23)cc1`, for which the growth is 23%.

Take `CC(=O)/C(=C/c1cccc(Cl)c1)C(=O)c1ccccc1`: the growth was 99.2%.

As to `C=CCn1c(SCC(=O)Nc2ccc(/C(C)=N/O)cc2)nnc1-c1cc(-c2ccc(S(N)(=O)=O)cc2)nc2ccccc12`, the growth is 57%.

In the case of `CCN1CCN(CC(=O)Nc2nc3ccc(NCc4ccc(Br)cc4)cc3s2)CC1`, the growth is 61.1%.

Consider `O=c1[nH]cnc2nc[nH]c12`, for which the growth is 100%.

Take `CNc1nc2ncc(-c3c(C)noc3C)cc2n1Cc1ccccc1`: the growth was 34.7%.

On to `O=C(CCl)N1CCCc2ccccc21`, for which the growth was 80.9%.

In the case of `Cc1ccc(Nn2c(SCC(=O)Nc3nc(-c4ccccc4)cs3)nc(C)c2C)cc1`, the growth is 17.7%.

As for `Cc1ccc(C2CCCCC2)cc1Br`, the growth was 97%.

As for `CCOC(=O)c1sc2ncnc(Nc3ccc4c(cnn4C(=O)Nc4ccc(C)c(Cl)c4)c3)c2c1C`, the growth was 95.1%.

Turning to `[2H]C([2H])([2H])Oc1ccc(/C=C/C(=O)/C=C(/C=C/c2ccc(OC([2H])([2H])[2H])c(OC([2H])([2H])[2H])c2OC([2H])([2H])[2H])OB(F)F)c(OC([2H])([2H])[2H])c1OC([2H])([2H])[2H]`, the growth was 65%.

As to `CN(Cc1cnc2nc(N)nc(N)c2n1)c1c(Cl)cc(C(=O)NC(CCC(=O)O)C(=O)O)cc1Cl` (stereo not given), the growth was 15.3%.

As for `COc1ccc(C2=Nn3c(NN)nnc3SC2)cc1`, the growth is 106%.

With `COc1ccccc1/C=N/NC1=NC2C(N1)N(C)C(=O)N2C` (stereo not given), the growth is 106%.

Take `COc1ccc(N=Cc2c(O)ccc3c2oc2cc(Cl)c(O)c(Cl)c23)cc1`: the growth is 72.5%.

With `Cn1cc(-c2csc(-c3cn(CCNC(=O)OC(C)(C)C)c4ccc(F)cc34)n2)c2cccnc21`, the growth is 19.5%.

Consider `COc1ccc(-c2c3c(N)c4c(nc3nc3c2c(C)nn3-c2ccccc2)CCCC4)cc1`, for which the growth is 70.3%.

For the compound `COc1ncnc2c1cnn2C`, the growth was 106%.

In the case of `CN1CCOCCOCCOc2ccccc2NC(=O)c2nc(cnc2N)-c2ccc(cc2)S1(=O)=O`, the growth is 41.4%.

As for `CCOC(=O)c1noc2c1CCc1cn(Cc3cc(OC)cc(OC)c3)cc1-2`, the growth is 108%.

As for `O=[N+]([O-])c1ccc(Cl)c(S(=O)(=O)O)c1`, the growth is 112%.

For the compound `CCOC(=O)c1ccc2c(c1)c1c(C)c3ccncc3c(C)c1n2C`, the growth is 5.19% (active).

In the case of `Cc1ccc(C2CC(c3cccc(Nc4ccncc4)c3)=NN2c2ccc(Cl)cc2)cc1` (stereo not given), the growth was -71% (active).

For `COc1ccc(-c2nc3sc(-c4ccc(Cl)cc4)cn3n2)cc1`, the growth is 33.4%.
